This is a sample that favours compounds with a hit; in the whole collection about 12% have one here.
HP1b binding inh: HTS for Inhibitors of HP1-beta Chromodomain Interactions with Methylated Histone Tails. AlphaScreen HP1-beta / biotin-H3K9me3 peptide binding. Potency, µM (titrated, usually from 114 µM), for inactives: top-dose activity change, negative = inhibition, actives largely listed as inhibitors. actives 0.56% (n = 390,000). AID 540317, 2011; note: potency is the fitted concentration of half-maximal effect; nearly all actives have a fitted effect of over 70% in size
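AlphaScreen: HP1-beta (50 nM) preformed 30 min with biotin-H3(1-18)K9me3 peptide (50 nM) in PBS pH 7.4, 0.01% Tween-20. Compound added for 30 min at RT, then streptavidin donor/nickel chelate acceptor beads (10 ug/mL) for 30 min.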
JMJD2A Tudor: qHTS Assay for Inhibitors of JMJD2A-Tudor Domain. Lysine-specific demethylase 4A (Homo sapiens), O75164. AlphaScreen JMJD2A-Tudor / H3K4me3 peptide binding. Potency, µM (series often up to 114 µM), without a hit: at the top dose activity change, negative = inhibition, actives largely listed as inhibitors. actives 4.4% (n = 390,000). AID 504339, 2011; note: potency is the fitted concentration of half-maximal effect; % is set by controls: 0 for no effect and ±100 for the full control effect; nearly all actives have a fitted effect of over 50% in size
Sfp inh: qHTS Assay for Inhibitors of Bacillus subtilis Sfp phosphopantetheinyl transferase (PPTase); AID 1490, 2009; actives 3.5% (n = 310,000); 4'-phosphopantetheinyl transferase ffp (Bacillus subtilis), Q9F4F7; Biochemical Sfp PPTase activity, qHTS; Potency, µM, without a hit: largest response in the series, negative = inhibition, actives largely listed as inhibitors;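 note: the enzyme is Sfp with the accession as filed and its product quenches rhodamine fluorescence; potency is the fitted concentration of half-maximal effect; 0% = enzyme reaction without inhibitor and -100% = no enzyme wells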
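With Hepes-Na pH 7.6 buffer containing 10 mM MgCl2, Sfp (15 nM) modified BHQ-2-YbbR (12.5 uM) using rhodamine-CoA (5 uM). Two reads 30 minutes apart at 525/598 nm yielded each well's rate.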
G9a inh: qHTS Assay for Inhibitors of Histone Lysine Methyltransferase G9a | actives 8.8% (n = 350,000) | Potency, µM (highest dose often 102 µM), for the others: at the highest dose activity, negative = inhibition, usual class: inhibitors | Histone-lysine N-methyltransferase EHMT2 (Homo sapiens), Q96KQ7 | G9a H3K9 monomethylation, AlphaScreen, 2 h | AID 504332, 2011; note: potency is the fitted concentration of half-maximal effect; % is set by controls: 0 for no effect and ±100 for the full control effect; nearly all actives have a fitted effect of over 75% in size
Target sequence (Q96KQ7 913-1193 limits assumed): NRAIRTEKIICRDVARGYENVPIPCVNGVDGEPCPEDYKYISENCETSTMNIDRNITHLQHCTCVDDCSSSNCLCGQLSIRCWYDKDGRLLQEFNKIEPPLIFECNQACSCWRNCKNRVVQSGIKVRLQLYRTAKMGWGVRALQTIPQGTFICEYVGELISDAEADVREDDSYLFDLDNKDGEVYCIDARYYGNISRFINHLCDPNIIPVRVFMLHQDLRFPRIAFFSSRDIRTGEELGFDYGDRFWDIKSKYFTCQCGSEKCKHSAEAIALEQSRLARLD
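Signal arises when biotinylated H3K9 peptide, once monomethylated, bridges streptavidin donor and antibody-captured acceptor beads. Enzyme at 20 nM was preincubated 15 min with test compounds; peptide 500 nM and SAM 20 uM then reacted for 2 h.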
BAZ2B inh: qHTS Assay for Inhibitors of BAZ2B. Bromodomain adjacent to zinc finger domain protein 2B (Homo sapiens), Q9UIF8. AlphaScreen BAZ2B-H3K14Ac peptide displacement. Potency, µM (highest dose often 114 µM), for the others: top-dose activity change, negative = inhibition, usual class: inhibitors. actives 4.4% (n = 360,000). AID 504333, 2011; note: potency is the fitted concentration of half-maximal effect; % is set by controls: 0 for no effect and ±100 for the full control effect; nearly all actives have a fitted effect of over 60% in size
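Compounds, titrated to a top concentration of 110 uM, were incubated 30 min at room temperature with preformed BAZ2B/acetyl-K14 H3 peptide complex (50 nM each). Proximity signal was measured by AlphaScreen after 20 min with beads.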
L3MBTL1 block: qHTS Assay for the Inhibitors of L3MBTL1; Lethal(3)malignant brain tumor-like protein 1 (Homo sapiens), Q9Y468; AlphaScreen L3MBTL1–H3K9me1 peptide binding; Potency, µM (top dose mostly 57.1 µM), for the others: at the top dose activity, negative = inhibition, hits mostly inhibitors; actives 0.66% (n = 230,000); note: potency is the fitted concentration of half-maximal effect; % is set by controls: 0 for no effect and ±100 for the full control effect; nearly all actives have a fitted effect of over 60% in size
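Displacement of a biotinylated histone H3(1-15) peptide monomethylated at Lys9 (75 nM) from L3MBTL1 (50 nM) was measured by AlphaScreen after a 30 min room-temperature compound incubation; cefsulodin titration served as intraplate control.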
JMJD2E inh-1: Inhibitors of Human Jumonji Domain Containing 2E (JMJD2E): 8HQs - Round 1. Potency, µM (top dose mostly 57 µM), without a hit: at the highest dose activity, negative = inhibition, actives largely listed as inhibitors. shares compounds with BAZ2B inh. JMJD2E demethylase, FDH-coupled NADH fluorescence. actives 89% (n = 130)
Target sequence (B2RXH2 1-337 limits assumed): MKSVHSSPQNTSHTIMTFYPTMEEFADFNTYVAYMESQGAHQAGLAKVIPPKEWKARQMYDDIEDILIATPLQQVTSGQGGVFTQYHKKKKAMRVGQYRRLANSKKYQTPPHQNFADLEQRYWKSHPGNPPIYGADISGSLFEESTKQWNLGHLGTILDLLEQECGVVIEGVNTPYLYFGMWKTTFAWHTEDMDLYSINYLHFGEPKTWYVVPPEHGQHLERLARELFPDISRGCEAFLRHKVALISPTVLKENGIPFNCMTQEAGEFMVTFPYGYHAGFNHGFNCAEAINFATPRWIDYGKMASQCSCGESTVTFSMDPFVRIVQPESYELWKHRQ
ME-1 growth: qHTS Assay for Compounds Blocking the Interaction Between CBF-beta and RUNX1 for the Treatment of Acute Myeloid Leukemia: ME-1 cellular proliferation. AID 504370, 2011. ME-1 cell proliferation, ATP luminescence, 48 h. Potency, µM (series often up to 56.1 µM), without a hit: at the top dose activity change, negative = inhibition, most hits filed as inhibitors. actives 20% (n = 140). shares compounds with BAZ2B inh
JMJD2E inh-2: Confirmation qHTS Assay for Inhibitors of Human Jumonji Domain Containing 2E (JMJD2E) | Potency, µM (series often up to 56.8 µM), for the others: at the top dose activity change, negative = inhibition, most hits filed as inhibitors | Recombinant JMJD2E, FDH-coupled NADH fluorescence (FDH is formaldehyde dehydrogenase) | shares compounds with JMJD2A Tudor | AID 2677, 2010 | actives 93% (n = 140)
FDH counter: Counterscreen for JMJD2E Inhibitors: qHTS Assay for Inhibitors of Formaldehyde Dehydrogenase (FDH). shares compounds with JMJD2A Tudor. FDH enzyme assay, NADH fluorescence kinetic. Potency, µM (series often up to 56.7 µM), for inactives: at the top dose activity, negative = inhibition, hits mostly inhibitors. actives 10% (n = 140). AID 2680, 2010
JMJD2E MS inh: MALDI-TOF-MS Assay for Inhibitors of Human Jumonji Domain Containing 2E (JMJD2E); shares compounds with JMJD2A Tudor; recombinant JMJD2E demethylation, MALDI-TOF-MS; Potency, µM, usual class: inhibitors; actives 90% (n = 45); AID 2688, 2010;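 active = compounds whose IC50 for blocking JMJD2E demethylation is below 100 µM; inconclusive = dose dependent effect but IC50 above 100 µM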
* hit, by the source's call; ? = inconclusive; · = not tested or not shown; ! = not confirmed by another sample; [ ] = remark or other dose. Unless noted, calls come from the whole dose curve; as a rule, active = well fitted curve in the direction sought with a large enough effect; inconclusive = small, poorly fitted or top-dose-only effect, or another doubt; inactive = no such curve, though single readings can be large; an effect the other way counts as inactive or inconclusive.

SMILES	HP1b binding inh	JMJD2A Tudor	Sfp inh	G9a inh	BAZ2B inh	L3MBTL1 block	JMJD2E inh-1	JMJD2E inh-2	FDH counter	others
COc1ccc(S(=O)(=O)N2CCOCC2)cc1N=Nc1sc(N)nc1-c1ccccc1	?	-27%	-3%	14µM*	?	-25%	·	·	·	ME-1 growth=-3%[25.6 µM]
O=C(c1ccc(-c2cc(O)c3ncccc3c2)cc1)N1CCNCC1	27%	20µM*	·	-30%[12.7 µM]	7.9µM*	25µM*	16µM*	16µM*	0%
COc1ccc(NC(=O)Cn2c(=O)n(-c3ccc(CC(=O)NCC4CCCO4)cc3)c(=O)c3ccccc32)c(OC)c1 (stereo not given)	24%	-5%	·	-3%[59 µM]	1%	·	·	·	·
CN(C)C1CCN(Cc2cc(COCc3ccccc3)c3cccnc3c2O)C1 (stereo not given)	26%	32µM*	·	-38%[12.7 µM]	10µM*	10µM*	11µM*	7.9µM*	-18%
Cc1cc(O)c(C=O)c2c1C(=O)Oc1c(COC(=O)/C=C/C(=O)O)c(O)c(C(=O)O)c(C)c1O2	·	·	-52%	?	·	·	·	·	·	ME-1 growth=10%
Oc1ccc(CNc2ccc(F)cc2F)c2cccnc12	·	20µM*	·	·	·	·	2.3µM*	5.8µM*	-9%	JMJD2E MS inh=42*
CC(C)C(=O)Nc1ccc2nc(SCC(=O)N3CCCC3)sc2c1	41%	4%	·	-2%[59 µM]	-16%	·	·	·	·
COc1ccc(C(=O)c2cn(Cc3ccc(F)cc3)c3c(F)cc(F)cc3c2=O)cc1	55%	-9%	·	2%[59 µM]	14%	·	·	·	·
COc1cc2c(cc1OC)C(c1ccc(F)cc1)N(c1cccc(C#N)c1)C(=O)C2 (stereo not given)	33%	-28%	·	-25%[59 µM]	-7%	·	·	·	·
Oc1ccc(CNc2cccc(F)c2F)c2cccnc12	·	·	·	1.1µM*	40µM*	25µM*	2.5µM*	2.5µM*	-9%
O=C(O)c1cccnc1C(=O)O	13%	0.89µM*	89µM*!	3.5µM*	6.3µM*	?	·	·	·	ME-1 growth=-13%
Cc1cc(C)nc(-n2nc(C)c3c(C(F)(F)F)cc(=O)[nH]c32)n1	24%	-15%	-2%	23%	-5%	17%	·	·	·
O=C(NCCc1csc(-c2ccccc2)n1)c1ccc(Br)o1	29%	0%	12%	1%[59 µM]	-3%	-5%	·	·	·
CCCCn1c(N)c(N(CCOC)C(=O)c2ccc(N3CCCC3=O)cc2)c(=O)[nH]c1=O	29%	-13%	·	-4%[12.7 µM]	10%	-2%	·	·	·
CC(=O)NCCNc1ncnc2ccc(-c3ccccc3C#N)cc12	·	·	9%	17%[0.501 µM]	·	·	·	·	·
CC(C)CCOc1ccc(N)cc1	·	·	-20%	·	·	·	·	·	·
CCOC(=O)C1=C(N)Oc2ccc(Br)cc2C1C(C#N)C(=O)OCC (stereo not given)	·	·	-15%	20%[59 µM]	·	·	·	·	·
COc1ccc(-c2nc(NC(=O)c3nc4nccc(C)n4n3)sc2C)cc1	33%	-35%	-15%	?	1%	39%	·	·	·
Cc1cccc(C)c1NC(=O)CN(C)C(=O)c1ccc2nc[nH]c2c1	10%	-21%	·	?	?	?	·	·	·
Oc1cccc2cc(NCc3ccccc3F)cnc12	·	·	·	·	·	·	32µM*	20µM*	-9%
O=C1c2ccccc2C(=O)c2c(Nc3ccc(CCO)cc3)ccc(O)c21	8.9µM*	8.9µM*	?	3.5µM*	1.8µM*	5.6µM*	·	·	·	ME-1 growth=?
Oc1cc(NCc2ccc(Cl)cc2)cc2cccnc12	57%	-10%	·	-5%[12.7 µM]	-2%	12%	15%	20%	-18%	JMJD2E MS inh=?
COc1ccc(C2C=C(c3ccccc3)Nc3nc(NC(=O)c4ccc(C)cc4)nn32)cc1 (stereo not given)	2%	-22%	·	-9%[59 µM]	-5%	·	·	·	·
O=C(COC(=O)c1ncc(Cl)c(Cl)c1Cl)c1ccc(Cl)s1	65%	-12%	?	21%[59 µM]	53%	37%	·	·	·
CN(C)c1ccc(P(=O)(OC2CCCCC2)C(O)c2cccnc2)cc1 (stereo not given)	35%	-12%	11%	14%	-13%	1%	·	·	·
Oc1ccc(CNc2ccc(C(F)(F)F)cc2Cl)c2cccnc12	·	·	·	1.8µM*	79µM*	?	11µM*	11µM*	-9%
CCc1sc(N)nc1-c1ccccc1	-10%	-36%	79µM*	?	?	-14%	·	·	·	ME-1 growth=-7%[25.6 µM]
NC(=O)c1cc([N+](=O)[O-])ccc1N1CCN(Cc2ccccc2)CC1	16%	-9%	2%	·	-8%	-3%	·	·	·
Oc1ccc(CNc2ccccn2)c2cccnc12	·	40µM*	·	·	·	·	7.9µM*	11µM*	-18%	JMJD2E MS inh=33*
Oc1ccc(CCc2ccccc2F)c2cccnc12	·	-30%	·	·	·	·	10µM*	13µM*	-9%	JMJD2E MS inh=29*

Screens: PubChem, National Center for Advancing Translational Sciences (NCATS)
